Measured values as given in ChEMBL document CHEMBL3988442, “University of Dundee, Small-Polar-MMV Screening Library” (2021).
For some of these results: Measured potencies and affinities stand elsewhere.

Legend:
Set-up in all cases: scale not given: direction of the effect not stated beside the values
[1] = biological target: Protein translocase subunit SecA (Escherichia coli (strain K12)) (UniProt P10408); assay: Assay to Identify E. coli SecA ATPase Inhibitors; format: functional; conditions: 30 µM
[2] = biological target: T1, Ubiquitin-activating enzyme e1, putative (Leishmania donovani (strain BPK282A1)) (UniProt E9BSI1); assay: Leishmania donovani Ubiquitin Activating Enzyme (LdE1); format: functional; conditions: 30 µM
T1 sequence (whole entry): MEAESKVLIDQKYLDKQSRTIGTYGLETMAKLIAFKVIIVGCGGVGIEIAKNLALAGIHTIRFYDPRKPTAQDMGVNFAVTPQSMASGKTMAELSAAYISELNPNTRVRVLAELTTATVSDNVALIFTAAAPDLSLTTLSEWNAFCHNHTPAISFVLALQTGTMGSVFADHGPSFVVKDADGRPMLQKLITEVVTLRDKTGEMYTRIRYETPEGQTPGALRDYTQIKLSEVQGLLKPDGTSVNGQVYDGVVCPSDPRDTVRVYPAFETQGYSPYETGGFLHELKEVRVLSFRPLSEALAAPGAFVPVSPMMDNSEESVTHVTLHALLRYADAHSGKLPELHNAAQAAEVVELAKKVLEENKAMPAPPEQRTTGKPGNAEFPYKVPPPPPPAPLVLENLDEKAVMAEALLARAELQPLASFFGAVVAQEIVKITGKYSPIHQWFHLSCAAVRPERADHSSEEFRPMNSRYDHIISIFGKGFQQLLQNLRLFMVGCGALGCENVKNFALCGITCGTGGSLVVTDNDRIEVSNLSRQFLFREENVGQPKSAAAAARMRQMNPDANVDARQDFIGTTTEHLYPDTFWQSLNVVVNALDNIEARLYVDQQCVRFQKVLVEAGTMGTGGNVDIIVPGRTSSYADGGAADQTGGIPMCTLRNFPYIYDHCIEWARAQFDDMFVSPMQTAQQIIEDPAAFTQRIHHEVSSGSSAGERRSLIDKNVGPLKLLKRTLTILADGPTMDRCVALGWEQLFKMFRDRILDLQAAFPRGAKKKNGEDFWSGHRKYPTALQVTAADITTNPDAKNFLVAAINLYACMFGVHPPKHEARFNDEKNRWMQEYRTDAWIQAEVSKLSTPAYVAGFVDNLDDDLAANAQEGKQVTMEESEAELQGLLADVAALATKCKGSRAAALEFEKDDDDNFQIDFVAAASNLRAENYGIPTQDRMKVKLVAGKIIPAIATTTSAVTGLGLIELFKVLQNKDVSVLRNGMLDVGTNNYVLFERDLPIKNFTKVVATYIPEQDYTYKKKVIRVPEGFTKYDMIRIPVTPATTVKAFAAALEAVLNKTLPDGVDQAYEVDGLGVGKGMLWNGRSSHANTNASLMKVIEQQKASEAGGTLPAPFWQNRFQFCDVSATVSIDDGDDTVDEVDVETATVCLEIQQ

[3] = biological target: AMP-activated protein kinase, AMPK (Homo sapiens) (UniProt P54646+O43741+P54619+Q9UGJ0+Q9Y478+Q13131+Q9UGI9); assay: AMP-dependent Kinase enzyme assay. An in vitro enzyme assay that detects ADP turnover that is directly proportional to AMPK activity. This uses naive AMPK that is activated during the assay with MK-8722; format: functional; conditions: 30 µM
[4] = biological target: Sialic acid-binding Ig-like lectin 9 (Homo sapiens) (UniProt Q9Y336); assay: Hs-Siglec9 ALPHAscreen SOP 20170721; conditions: 10 µM
Trypanosoma cruzi = assay: Trypanosoma cruzi phosphomannomutase and mannose-1-phosphate guanylyltransferase assay; format: functional; conditions: 10 µM
[5] = biological target: T2, Arginase-2, mitochondrial (Homo sapiens) (UniProt P78540); assay: in vitro enzyme assay to detect the production of urea directly proportional to the activity of Arginase II; format: functional; conditions: 33.3 µM; further: in the data most compounds retested in dose-response had high values
T2 sequence (whole entry): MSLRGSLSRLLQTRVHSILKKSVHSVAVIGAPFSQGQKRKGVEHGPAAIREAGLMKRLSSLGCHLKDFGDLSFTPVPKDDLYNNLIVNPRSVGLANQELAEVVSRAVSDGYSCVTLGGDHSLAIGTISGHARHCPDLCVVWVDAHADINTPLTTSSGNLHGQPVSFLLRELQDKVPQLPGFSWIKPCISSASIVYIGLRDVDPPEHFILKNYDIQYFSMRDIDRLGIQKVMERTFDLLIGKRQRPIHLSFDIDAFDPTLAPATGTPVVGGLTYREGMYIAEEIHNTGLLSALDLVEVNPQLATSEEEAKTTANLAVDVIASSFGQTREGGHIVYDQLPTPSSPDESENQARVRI

[6] = biological target: T3, Proteasome subunit beta (Trypanosoma cruzi) (UniProt O96673); assay: Trypanosoma cruzi proteasome chymotrypsin-like activity (TcProtChymo) assay.; further: in the data most compounds retested in dose-response had high values; format: functional; conditions: 9.37 µM
T3 sequence (whole entry): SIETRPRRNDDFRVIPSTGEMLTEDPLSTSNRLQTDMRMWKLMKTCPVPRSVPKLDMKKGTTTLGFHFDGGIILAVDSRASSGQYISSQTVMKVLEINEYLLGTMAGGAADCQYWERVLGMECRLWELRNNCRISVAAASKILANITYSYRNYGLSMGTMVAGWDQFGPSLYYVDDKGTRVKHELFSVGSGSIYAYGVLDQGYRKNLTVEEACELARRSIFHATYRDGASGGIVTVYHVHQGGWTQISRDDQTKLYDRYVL

Homo sapiens = species on record: Homo sapiens; assay: To identify inhibition of the IFN signalling (Jak-Stat) pathway via expression of an eGFP reporter gene under the control of an IFN-stimulated response element (ISRE) containing MxA promoter.; format: functional; conditions: 30 µM
[7] = biological target: T4, Tyrosyl-tRNA synthetase, putative (Trypanosoma cruzi (strain CL Brener)) (UniProt Q4DSP6); assay: Trypanosoma cruzi tyrosyl tRNA synthetase (TcYRS) _High Tyrosine SOP; format: functional; conditions: 30 µM; further: in the data most compounds retested in dose-response had high values
T4 sequence (whole entry): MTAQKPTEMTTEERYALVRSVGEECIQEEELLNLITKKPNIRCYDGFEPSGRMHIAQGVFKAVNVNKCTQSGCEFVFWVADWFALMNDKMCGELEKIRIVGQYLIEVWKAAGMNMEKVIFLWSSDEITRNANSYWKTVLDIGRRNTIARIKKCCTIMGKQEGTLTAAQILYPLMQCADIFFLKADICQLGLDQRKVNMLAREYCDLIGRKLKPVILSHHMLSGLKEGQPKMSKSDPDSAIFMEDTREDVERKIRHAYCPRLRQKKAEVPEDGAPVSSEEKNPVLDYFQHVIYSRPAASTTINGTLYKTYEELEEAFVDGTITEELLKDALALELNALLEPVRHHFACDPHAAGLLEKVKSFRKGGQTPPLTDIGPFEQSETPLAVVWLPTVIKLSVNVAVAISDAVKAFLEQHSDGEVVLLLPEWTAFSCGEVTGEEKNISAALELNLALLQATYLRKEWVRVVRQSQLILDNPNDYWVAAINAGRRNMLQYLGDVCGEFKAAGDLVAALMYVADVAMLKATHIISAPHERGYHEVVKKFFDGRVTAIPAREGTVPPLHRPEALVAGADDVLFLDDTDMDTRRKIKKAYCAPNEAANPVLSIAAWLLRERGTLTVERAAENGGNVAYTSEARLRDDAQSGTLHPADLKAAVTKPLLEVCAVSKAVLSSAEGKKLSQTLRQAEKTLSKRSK

[8] = biological target: T4, Tyrosyl-tRNA synthetase, putative (Trypanosoma cruzi (strain CL Brener)); assay: Trypanosoma cruzi tyrosyl tRNA synthetase (TcYRS) SOP; format: functional; conditions: 30 µM
[9] = biological target: Chromo domain-containing protein 1 (Saccharomyces cerevisiae (strain ATCC 204508 / S288c) (Baker's yeast)) (UniProt P32657); assay: ScCHD-1 Enzyme Inhibition Assay; format: functional; conditions: 30 µM; further: in the data most compounds retested in dose-response had high values
Chromo domain-containing protein 1 (Saccharomyces cerevisiae (strain ATCC 204508 / S288c) (Baker's yeast)), sequence (P32657 whole entry, the tested form may be a part): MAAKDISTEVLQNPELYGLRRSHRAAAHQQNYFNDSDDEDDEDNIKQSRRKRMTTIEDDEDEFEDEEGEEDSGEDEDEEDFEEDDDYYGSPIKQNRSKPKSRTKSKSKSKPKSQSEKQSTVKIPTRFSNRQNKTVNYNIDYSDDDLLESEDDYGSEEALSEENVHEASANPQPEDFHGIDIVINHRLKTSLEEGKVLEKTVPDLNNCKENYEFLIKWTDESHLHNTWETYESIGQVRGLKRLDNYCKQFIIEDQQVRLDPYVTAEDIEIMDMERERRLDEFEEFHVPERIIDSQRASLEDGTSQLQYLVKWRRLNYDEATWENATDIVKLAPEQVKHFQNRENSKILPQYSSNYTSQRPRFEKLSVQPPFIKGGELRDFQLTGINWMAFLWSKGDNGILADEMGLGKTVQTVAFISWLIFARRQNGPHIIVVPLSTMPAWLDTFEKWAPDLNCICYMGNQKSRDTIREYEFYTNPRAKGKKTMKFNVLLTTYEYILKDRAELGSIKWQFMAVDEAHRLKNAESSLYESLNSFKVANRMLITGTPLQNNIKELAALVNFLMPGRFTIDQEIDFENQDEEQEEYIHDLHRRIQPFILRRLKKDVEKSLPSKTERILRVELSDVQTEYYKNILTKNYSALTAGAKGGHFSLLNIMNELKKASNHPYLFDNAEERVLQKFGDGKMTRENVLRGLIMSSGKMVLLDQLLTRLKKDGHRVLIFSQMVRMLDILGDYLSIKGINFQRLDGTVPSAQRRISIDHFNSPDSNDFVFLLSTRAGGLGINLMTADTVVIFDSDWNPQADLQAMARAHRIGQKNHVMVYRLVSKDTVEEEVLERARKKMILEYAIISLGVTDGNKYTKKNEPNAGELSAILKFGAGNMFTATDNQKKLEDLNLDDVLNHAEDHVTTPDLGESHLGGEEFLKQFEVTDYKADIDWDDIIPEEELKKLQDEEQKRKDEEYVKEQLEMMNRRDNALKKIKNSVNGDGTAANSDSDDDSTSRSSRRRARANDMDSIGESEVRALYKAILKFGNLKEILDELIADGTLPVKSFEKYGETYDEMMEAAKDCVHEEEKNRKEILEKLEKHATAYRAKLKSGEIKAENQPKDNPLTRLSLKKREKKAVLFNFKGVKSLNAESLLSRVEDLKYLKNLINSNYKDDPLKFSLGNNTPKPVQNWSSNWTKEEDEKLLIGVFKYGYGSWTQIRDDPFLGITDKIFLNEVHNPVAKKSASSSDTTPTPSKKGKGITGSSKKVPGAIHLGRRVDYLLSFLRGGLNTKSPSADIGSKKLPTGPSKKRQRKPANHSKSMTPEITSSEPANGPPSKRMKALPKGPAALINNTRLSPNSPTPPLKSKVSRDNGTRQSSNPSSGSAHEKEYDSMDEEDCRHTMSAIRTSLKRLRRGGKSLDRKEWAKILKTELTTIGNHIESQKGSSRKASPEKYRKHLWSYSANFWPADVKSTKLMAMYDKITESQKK

Sialic acid-binding Ig-like lectin 9 (Homo sapiens), sequence (Q9Y336 whole entry): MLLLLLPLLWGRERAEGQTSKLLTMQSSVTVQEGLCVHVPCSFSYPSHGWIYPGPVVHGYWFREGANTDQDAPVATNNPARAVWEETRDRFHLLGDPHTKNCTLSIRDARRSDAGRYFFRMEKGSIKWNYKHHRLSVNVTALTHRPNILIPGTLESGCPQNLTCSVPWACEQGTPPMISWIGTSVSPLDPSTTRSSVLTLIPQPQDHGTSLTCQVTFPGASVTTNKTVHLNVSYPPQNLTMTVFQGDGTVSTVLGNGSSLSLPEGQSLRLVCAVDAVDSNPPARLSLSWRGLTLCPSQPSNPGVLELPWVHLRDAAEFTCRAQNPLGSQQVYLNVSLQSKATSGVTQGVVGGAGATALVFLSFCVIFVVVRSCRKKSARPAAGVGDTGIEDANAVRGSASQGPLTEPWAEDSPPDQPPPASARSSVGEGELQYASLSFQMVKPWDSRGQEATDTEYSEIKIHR
Protein translocase subunit SecA (Escherichia coli (strain K12)), sequence (P10408 whole entry): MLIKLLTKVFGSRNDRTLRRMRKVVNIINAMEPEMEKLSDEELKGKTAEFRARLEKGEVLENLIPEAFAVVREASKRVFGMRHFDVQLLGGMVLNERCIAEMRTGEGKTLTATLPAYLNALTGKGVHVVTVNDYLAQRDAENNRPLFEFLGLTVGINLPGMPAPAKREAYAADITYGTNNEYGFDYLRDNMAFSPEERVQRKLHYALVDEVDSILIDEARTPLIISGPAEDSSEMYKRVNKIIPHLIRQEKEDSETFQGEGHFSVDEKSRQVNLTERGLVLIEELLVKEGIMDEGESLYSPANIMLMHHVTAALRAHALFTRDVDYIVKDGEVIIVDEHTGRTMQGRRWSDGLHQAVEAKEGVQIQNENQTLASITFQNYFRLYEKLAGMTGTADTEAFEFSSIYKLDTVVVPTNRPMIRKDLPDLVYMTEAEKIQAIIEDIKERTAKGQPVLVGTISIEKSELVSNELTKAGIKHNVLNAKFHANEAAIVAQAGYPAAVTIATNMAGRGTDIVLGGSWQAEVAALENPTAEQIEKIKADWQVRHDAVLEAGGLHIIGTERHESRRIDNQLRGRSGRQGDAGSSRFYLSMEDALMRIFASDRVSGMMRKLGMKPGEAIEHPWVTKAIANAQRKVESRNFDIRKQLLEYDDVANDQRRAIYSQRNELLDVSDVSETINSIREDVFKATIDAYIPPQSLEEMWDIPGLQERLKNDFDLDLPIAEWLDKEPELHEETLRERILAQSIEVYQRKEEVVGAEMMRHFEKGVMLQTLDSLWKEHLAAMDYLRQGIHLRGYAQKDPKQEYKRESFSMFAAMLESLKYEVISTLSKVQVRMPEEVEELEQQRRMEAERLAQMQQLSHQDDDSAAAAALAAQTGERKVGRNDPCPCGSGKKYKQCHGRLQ

| SMILES | Percent Effect [1] [%] | Percent Effect [2] [%] | Percent Effect [3] [%] | Percent Effect [4] [%] | Percent Effect (Trypanosoma cruzi) [%] | Percent Effect [5] [%] | Percent Effect [6] [%] | Percent Effect (Homo sapiens) [%] | Percent Effect [7] [%] | Percent Effect [8] [%] | Percent Effect [9] [%] |
| --- | --- | --- | --- | --- | --- | --- | --- | --- | --- | --- | --- |
| Cc1cc(NC(=O)CN2CCCC2c2noc(C3CC3)n2)no1 (stereo not given) | -4.72 | 13.7 | 11.2 | 9.93 | 5.68 | -0.909 | 16.9 | 5.99 | 3.23 | 15 | 22.7 |
| O=C(c1ccc(C2CCCO2)s1)N1CCN(c2ccccc2F)CC1 (stereo not given) | -2.34 | 16.2 | -2.01 | 21.1 | 3.67 | 30 | 14.1 | -6.24 | 5.82 | 14.6 | -4.16 |
| CCC(C)NC(=O)Cc1c(C)nc2c(c1C)c(=O)[nH]n2C (stereo not given) | 0.22 | 13 | 1.2 | 14 | 3.44 | 1.38 | 7.32 | -10.2 | 2.15 | 16.1 | -1.16 |
| Cc1csc(CNC(=O)NCC(O)c2cccc(Cl)c2)n1 (stereo not given) | -1.7 | 8.11 | -4.44 | 1.18 | 3.48 | -2.38 | 20.5 | 24.4 | 3.7 | 12.2 | -0.155 |
| CC(C)(C)OC(=O)N1CCCC[C@H]1C(=O)NCc1nccs1 | -0.685 | 0 | -2.33 | 5.11 | 5.18 | 16.6 | 0.944 | -20.1 | 4.3 | 8.64 | -4.5 |
| Cc1cc(-c2cnc(NCc3cccnc3)nc2C(C)(C)C)on1 | -1.82 | 0 | 24.3 | 4.38 | -3.74 | -0.699 | 8.37 | 43.3 | 6.38 | 6.41 | -0.51 |
| CC(O)CN(CC(=O)NC(=O)NCC(F)(F)F)c1ccccc1 (stereo not given) | -4.64 | 7.79 | 6 | 6.31 | -3.82 | 1.9 | 7.36 | 17.3 | 0 | 11.8 | -9.73 |
| O=C(NCc1cnc2n1CCN(CC1CC1)CC2)C1CCC1 | -2.75 | 13.5 | -7.3 | 21.4 | 4.79 | 18.1 | 7.47 | -8.45 | 6.45 | 16.1 | -4.7 |
| C=C(C)C(=O)N1CCC(C(=O)c2cc(C)cnc2N)CC1 | -7.55 | 5.33 | 0.0671 | 1.76 | 7.09 | -1.63 | 5.55 | 11.8 | 7.45 | 14.1 | -3.43 |
| CS(=O)(=O)c1ccc(CNC2CCCN(c3cccnn3)C2)cc1 (stereo not given) | -2.48 | 18.2 | 4.4 | -0.526 | 0.686 | 6.53 | 12.5 | 9.14 | 8.57 | 21.2 | -19 |
| COC(=O)c1cccc(C(=O)N2CCN(c3cccc(C)c3C)CC2)n1 | -0.0243 | 20.8 | -2.32 | 0.218 | 2.66 | 0.645 | 10.3 | 87 | 2.12 | 11.5 | -9.48 |
| CC(=O)N(Cc1ncc(C)o1)C1CCN(CCNC2CCCCC2)C1 (stereo not given) | -1.61 | 2.7 | 2.29 | -9.81 | -9.68 | 0.744 | 13 | 18.4 | -2.15 | -3.7 | -7.63 |
| CC1CN(C)CCN1C(=O)c1ccn(-c2cccc(Cl)c2)n1 (stereo not given) | -4.4 | 5.2 | 3.41 | 8.46 | 3 | -4.98 | -5.91 | -0.574 | 2.91 | 9.76 | -7.43 |
| O=C(c1cccnc1)N1CCC2(CC1)CCN(c1ccsc1)C2=O | -4.05 | -2.6 | 1.54 | -7.82 | -1.28 | -4.52 | 12 | -7.6 | -5.29 | -6.41 | 0.0389 |
| CN(C)Cc1ccnc(C2CCCN2Cc2ccncc2)n1 (stereo not given) | -4.54 | 9.46 | -5.08 | 2.14 | 6.72 | -4.41 | 4.21 | 7.82 | 3.23 | 11.7 | -20.6 |
| COCCN1CCC(NCc2ccc(C#N)cc2)C1 (stereo not given) | -8.38 | 0 | -5.29 | 8.39 | 9.55 | 4.98 | 1.86 | 2.29 | 8.74 | 21.9 | -10.6 |
| Cc1ncnc2c1CCN(c1cc(C(F)(F)F)ncn1)CC2 | -2.66 | 13.3 | -0.456 | -3.31 | -3.09 | -58.2 | 13.7 | 4.55 | 0 | 2.5 | -7.43 |
| COc1ccc(C(=O)N(C)Cc2nnc3ccccn23)c(OC)c1 | -4.19 | -5.2 | 1.07 | 4.72 | 2.06 | -1.47 | 12.5 | -2.12 | 2.86 | 14.1 | -15.8 |
| COc1ccccc1CNC(=O)C1=NN(c2ccc(C)cc2)C(=O)CN1 | -2.03 | 13.5 | -0.556 | 34.6 | -3.62 | -0.248 | 15.2 | 98.2 | -6.45 | -3.7 | -2.26 |
| O=C(Nc1nncs1)NC1CCc2ccccc21 (stereo not given) | 0.119 | 5.48 | 1.57 | 3.21 | -6.94 | -3.19 | 8.13 | 40.4 | 6.25 | 16.1 | -1.82 |
